# Results reported in PubChem BioAssay AID1159580 (chemical genetic matrix, 2015).
# The whole screen tested about 5,500 compounds, of which about 2,000 (36%) were called active. Inconclusive results (about 18%) are left out. The list shows a part of the results. A number with no mark means an inactive call. No stated cut-off is given here; in the data, active means normalized growth mostly below about 0.91 (no sharp cut-off); inconclusive means no clear call, values can overlap the other calls; inactive means mostly above about 0.92.
# Assay: chemical genetic growth profiling, strain panel (AID 1159580);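 further: tested at 20 µM; growth read once vehicle control cultures reached saturation at 30 °C; 1 = growth at the plate median or of vehicle wells; lower values mean less growth of the strain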
# Details: S. cerevisiae deletion strains, growth OD
# [1] = locus YHR030C, strain SLT2, hits give low values
smiles,measurement,setting,value
Cc1onc(-c2ccccc2)c1-c1nc(CSc2ccc(C(F)(F)F)cn2)no1,normalized growth,"locus YAL013W, strain DEP1, hits give low values",1.03
same,normalized growth,"locus YBR229C, strain ROT2, hits give low values",0.973
same,normalized growth,"locus YCL061C, strain MRC1, hits give low values",0.991
same,normalized growth,"locus YDL101C, strain DUN1, hits give low values",0.968
same,normalized growth,"locus YDR150W, strain NUM1, hits give low values",1.02
same,normalized growth,"locus YEL061C, strain CIN8, hits give low values",0.975
same,normalized growth,"locus YGR078C, strain PAC10, hits give low values",1
same,normalized growth,[1],0.818
same,normalized growth,"locus YHR087W, strain rtc3, hits give low values",0.984
same,normalized growth,"locus YJL187C, strain SWE1, hits give low values",0.977
same,normalized growth,"locus YJR043C, strain POL32, hits give low values",0.957
same,normalized growth,"locus YJR075W, strain HOC1, hits give low values",0.995
same,normalized growth,"locus YLR039C, strain RIC1, hits give low values",0.947
same,normalized growth,"locus YLR058C, strain SHM2 (second series), hits give low values",0.957
same,normalized growth,"locus YLR085C, strain ARP6, hits give low values",1.06
same,normalized growth,"locus YLR262C, strain YPT6, hits give low values",0.93
same,normalized growth,"locus YML094W, strain GIM5, hits give low values",1.02
same,normalized growth,"locus YMR219W, strain ESC1, hits give low values",0.975
same,normalized growth,"locus YMR263W, strain SAP30, hits give low values",0.971
same,normalized growth,"locus YMR307W, strain GAS1, hits give low values",1.02
same,normalized growth,"locus YNL153C, strain GIM3, hits give low values",1.02
same,normalized growth,"locus YNL298W, strain CLA4 (second series), hits give low values",1.02
same,normalized growth,"locus YNL322C, strain KRE1, hits give low values",0.964
same,normalized growth,"locus YNR030W, strain Alg12, hits give low values",1.01
same,normalized growth,"locus YOL006C, strain TOP1, hits give low values",0.946
same,normalized growth,"locus YPL055C, strain LGE1, hits give low values",1.06
same,normalized growth,"locus YPL241C, strain CIN2, hits give low values",0.93
same,normalized growth,"locus YPR135W, strain CTF4, hits give low values",1.33
Cc1onc(-c2ccccc2)c1C(=O)Sc1ccc(C(F)(F)F)cn1,normalized growth,"locus YAR019C, strain CDC15, hits give low values",0.941
same,normalized growth,"locus YBL105C, strain PKC1, hits give low values",0.961
same,normalized growth,"locus YBR135W, strain CKS1, hits give low values",0.965
same,normalized growth,"locus YBR136W, strain MEC1, hits give low values",0.955
same,normalized growth,"locus YBR160W, strain CDC28, hits give low values",0.967
same,normalized growth,"locus YDL017W, strain CDC7, hits give low values",0.967
same,normalized growth,"locus YDL028C, strain MPS1, hits give low values",0.958
same,normalized growth,"locus YDL108W, strain KIN28, hits give low values",0.974
same,normalized growth,"locus YDL132W, strain cdc53, hits give low values",0.951
same,normalized growth,"locus YDL214C, strain PRR2, hits give low values",0.217 (active)
same,normalized growth,"locus YDR052C, strain DBF4, hits give low values",0.977
same,normalized growth,"locus YDR054C, strain cdc34, hits give low values",0.937
same,normalized growth,"locus YDR226W, strain ADK1, hits give low values",0.963
same,normalized growth,"locus YDR477W, strain SNF1, hits give low values",0.187 (active)
same,normalized growth,"locus YER123W, strain YCK3, hits give low values",0.465 (active)
same,normalized growth,"locus YER133W, strain GLC7, hits give low values",0.249 (active)
same,normalized growth,"locus YFL009W, strain cdc4, hits give low values",0.951
same,normalized growth,"locus YFL029C, strain CAK1, hits give low values",0.949
same,normalized growth,"locus YFR003C, strain YPI1, hits give low values",0.971
same,normalized growth,"locus YFR019W, strain FAB1, hits give low values",0.739 (active)
same,normalized growth,"locus YFR028C, strain CDC14, hits give low values",0.968
same,normalized growth,"locus YGR040W, strain KSS1, hits give low values",0.227 (active)
same,normalized growth,"locus YGR052W, strain FMP48, hits give low values",0.242 (active)
same,normalized growth,"locus YGR092W, strain DBF2, hits give low values",0.799
same,normalized growth,[1],0.317 (active)
same,normalized growth,"locus YHR079C, strain IRE1, hits give low values",0.712
same,normalized growth,"locus YHR082C, strain KSP1, hits give low values",0.256 (active)
same,normalized growth,"locus YHR205W, strain SCH9, hits give low values",0.343 (active)
same,normalized growth,"locus YIL147C, strain SLN1, hits give low values",0.955
same,normalized growth,"locus YJL095W, strain BCK1, hits give low values",0.424 (active)
same,normalized growth,"locus YJR016C, strain ILV3, hits give low values",0.973
same,normalized growth,"locus YJR066W, strain TOR1 (second series), hits give low values",0.343 (active)
same,normalized growth,"locus YJR066W, strain TOR1, hits give low values",0.283 (active)
same,normalized growth,"locus YKL048C, strain ELM1, hits give low values",0.933
same,normalized growth,"locus YKL101W, strain HSL1, hits give low values",0.817
same,normalized growth,"locus YKL193C, strain SDS22, hits give low values",0.952
same,normalized growth,"locus YKL203C, strain TOR2, hits give low values",0.53 (active)
same,normalized growth,"locus YLR113W, strain HOG1, hits give low values",0.184 (active)
same,normalized growth,"locus YLR133W, strain CKI1, hits give low values",0.749
same,normalized growth,"locus YML070W, strain DAK1, hits give low values",0.587 (active)
same,normalized growth,"locus YMR001C, strain CDC5, hits give low values",0.952
same,normalized growth,"locus YMR205C, strain PFK2 (second series), hits give low values",0.882
same,normalized growth,"locus YMR277W, strain FCP1, hits give low values",0.943
same,normalized growth,"locus YNL006W, strain LST8, hits give low values",0.979
same,normalized growth,"locus YNL020C, strain ARK1, hits give low values",0.874
same,normalized growth,"locus YNL161W, strain CBK1, hits give low values",0.951
same,normalized growth,"locus YNL183C, strain NPR1, hits give low values",0.106 (active)
same,normalized growth,"locus YNL207W, strain RIO2, hits give low values",0.961
same,normalized growth,"locus YNL222W, strain SSU72, hits give low values",0.918
same,normalized growth,"locus YNL307C, strain MCK1 (second series), hits give low values",0.683
same,normalized growth,"locus YOL078W, strain AVO1, hits give low values",0.948
same,normalized growth,"locus YOL136C, strain PFK27, hits give low values",0.583 (active)
same,normalized growth,"locus YOR061W, strain CKA2, hits give low values",0.765
same,normalized growth,"locus YOR119C, strain RIO1, hits give low values",0.471 (active)
same,normalized growth,"locus YOR231W, strain MKK1, hits give low values",0.732
same,normalized growth,"locus YOR329C, strain SCD5, hits give low values",0.96
same,normalized growth,"locus YPL153C, strain RAD53, hits give low values",0.661
same,normalized growth,"locus YPL209C, strain IPL1, hits give low values",0.961
same,normalized growth,"locus YPL256C, strain CLN2, hits give low values",0.209 (active)
same,normalized growth,"locus YPR025C, strain CCL1, hits give low values",0.954
same,normalized growth,"locus YPR106W, strain ISR1, hits give low values",0.939
same,normalized growth,"locus YPR111W, strain DBF20, hits give low values",0.946
same,normalized growth,"strain NNK1, hits give low values",0.963
same,normalized growth,"strain TSCII, hits give low values",0.937
